These results are taken from PubChem BioAssay AID1645855 (Buhrlage Lab, Dana-Farber Cancer Institute and Novartis …, 2021).

SMILES strings stand for the structures. Hit rate of the full screen: of about 47,000 compounds, about 3,100 (6.6%) were called active. The entries come from a sample that favours actives as a whole. Unmarked numbers belong to inactive results. Cut-off read from the data, not from the text of the source: active = inhibition above about 30%; inactive = the rest.

For the test, the target named is Ubiquitin carboxyl-terminal hydrolase 17-like protein 5 (Homo sapiens) (UniProt A8MUK1). As to the kind of experiment: inhibitors of human USP17 deubiquitinase (AID 1645855). The following applies: purified USP17, Ub-rhodamine cleavage fluorescence, 3 h; at 50 µM; hits give high values.
Sequence of Ubiquitin carboxyl-terminal hydrolase 17-like protein 5 (Homo sapiens) (A8MUK1 whole entry, looked up): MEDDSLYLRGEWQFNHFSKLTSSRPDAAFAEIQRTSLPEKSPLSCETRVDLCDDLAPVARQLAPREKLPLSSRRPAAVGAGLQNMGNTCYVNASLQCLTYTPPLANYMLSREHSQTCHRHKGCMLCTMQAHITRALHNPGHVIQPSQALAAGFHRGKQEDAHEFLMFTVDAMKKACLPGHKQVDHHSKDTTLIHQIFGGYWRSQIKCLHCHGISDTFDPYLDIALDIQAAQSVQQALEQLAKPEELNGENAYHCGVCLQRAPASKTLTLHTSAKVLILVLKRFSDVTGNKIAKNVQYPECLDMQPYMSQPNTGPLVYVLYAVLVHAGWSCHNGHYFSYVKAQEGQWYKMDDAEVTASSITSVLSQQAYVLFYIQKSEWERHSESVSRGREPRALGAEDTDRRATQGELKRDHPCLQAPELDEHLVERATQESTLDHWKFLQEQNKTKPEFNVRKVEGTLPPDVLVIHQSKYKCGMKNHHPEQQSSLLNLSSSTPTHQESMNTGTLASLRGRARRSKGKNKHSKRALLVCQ
As a reminder, the inhibition is the drop in the measured response relative to a control, in per cent. In the case of `C=CCn1c(N2CCC(C(=O)NCC(C)O)CC2)nc2ccccc21` (stereo not given), the inhibition was 9.39%.

For `O=C(c1ccc(F)cc1)N1CCCC(c2nc(-c3ccccc3)no2)C1` (stereo not given), the inhibition was 11.7%.

In the case of `CCN1CCN(C(=O)c2cccn2Cc2noc(-c3ccc(C)cc3)n2)CC1`, the inhibition was -1.85%.

As to `CC(C)(C)C(=O)Nc1ccc(SCc2nnc(-c3ccccc3)o2)cc1`, the inhibition is 2.2%.

Turning to `COC(=O)c1ccc(CN2CCN(c3cnn4cnnc4c3)CC2)cc1`, the inhibition was 0.152%.

In the case of `COc1ccc(NC(=O)Cc2noc(-c3cccc(OC)c3)n2)cc1`, the inhibition is 35.7% (active).

On to `CN1CCCN(c2nc(-c3cccnc3)nc3ccccc23)CC1`, for which the inhibition is -19%.

For the compound `O=C(CSc1cn[nH]n1)Nc1ccc(F)c(Cl)c1`, the inhibition is 0.831%.

Take `CC(C)c1noc(-c2ccc(OCC(=O)Nc3ccccc3Br)cc2)n1`: the inhibition was -2.89%.

For `Cc1ccc(-c2noc(-c3cccc(OCC(=O)N(C)C)c3)n2)cc1`, the inhibition is 50.7% (active).

For the compound `COc1cc(OC)cc(-c2nnc(NC(=O)c3ccc([N+](=O)[O-])o3)o2)c1`, the inhibition is 51.3% (active).

As to `N#Cc1ccccc1OCC(=O)Nc1ccc(-c2cn3ccsc3n2)cc1`, the inhibition was 46.9% (active).

Turning to `COc1ccc(-c2noc(CNC(=O)CCc3ccccc3)n2)cc1OC`, the inhibition was 8.5%.

Regarding `Cn1ccnc1CN1C(=O)CO[C@H]2CN(Cc3ccc4c(c3)OCO4)C[C@H]21`, the inhibition was 4.69%.

For the compound `Cc1ccc(Cn2cc(C(=O)O)c(S(=O)(=O)N3CCOCC3)n2)cc1`, the inhibition is -22.5%.

For `CC(C)(C)c1cc2n(n1)CCN(Cc1ccccc1C(F)(F)F)C2`, the inhibition is -4.87%.

With `Cc1ccc(Cn2c(C(=O)O)c(CNC(C)CCc3ccccc3)c3ccccc32)cc1` (stereo not given), the inhibition was -1.67%.

With `CC(C)[C@H](NC(=O)N1CCn2c1nc1ccccc12)C(=O)NCCc1ccccc1`, the inhibition was -12.9%.

With `CCCSc1nc(NCC2CCCO2)c2c3c(sc2n1)COC(C)(C)C3` (stereo not given), the inhibition was -37.2%.

Regarding `Cc1ccc2sc(NC(=O)NC(=O)c3c(Cl)cccc3Cl)nc2c1`, the inhibition was 36.4% (active).

On to `O=C(NCCc1ccccc1)c1cc2c(s1)CS(=O)(=O)C2`, for which the inhibition was 6.74%.

Turning to `O=C(c1ncccn1)N1CCCC1c1ncc(Cc2ccccc2Cl)o1` (stereo not given), the inhibition was 0.408%.

Regarding `COc1cnc(CSc2nccc(C)n2)cc1OCC(=O)Nc1ccc(C)cc1C`, the inhibition was 2.43%.

Take `CC1=C(C(=O)Nc2ccccc2)C(c2cccs2)n2ncnc2N1` (stereo not given): the inhibition was -10.9%.

As for `CCn1c(=O)c(CCC(=O)N2CCN(c3ccccc3)CC2)nc2c(C)nn(-c3ccccc3)c21`, the inhibition is 5.12%.
